The values below come from PubChem BioAssay.

Molecules are shown by their SMILES. Active and inactive are the calls of the source. No rule for the calls is given here.

For this assay, the system named is Aerobactin synthetase IucA (Klebsiella pneumoniae hvKP1). The experiment in a line: Biochemical IucA enzyme inhibition primary screen of the Spectrum library (AID 1346200).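 Also: 100% = wells without compound and 0% = wells lacking enzyme.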 As to conditions: malachite green pyrophosphate, A620, at 8 µM, stronger effect = lower value.
On to `C=CCCCCCCCCCCCC(O)CC(O)COC(C)=O` (stereo not given), for which the activity remaining was 116% (inactive).
Next, `COc1cc([C@@H]2c3cc4c(cc3C(O[C@@H]3O[C@@H]5CO[C@@H](c6cccs6)OC5[C@H](O)[C@H]3O)C3COC(=O)[C@@H]32)OCO4)cc(OC)c1O` (stereo not given in full): 92.9% (inactive); `COc1cc(OC)c2ccc(=O)oc2c1`: 112% (inactive); `CO/N=C(/C(=O)N[C@@H]1C(=O)N2C(C(=O)O)=C(CSc3nc(=O)c(O)nn3C)CS[C@H]12)c1csc(N)n1`: 110% (inactive).
As for `C=CC(C1=CC(=O)C(OC)=CC1=O)c1ccc(O)cc1` (stereo not given), the activity remaining is 120% (inactive).
For the compound `CC(=O)O[C@@H]1CC[C@@]2(C)C(CC[C@]3(C)C2CC=C2C4CC(C)(C)CC[C@]4(C(=O)O)CC[C@]23C)C1(C)C` (stereo not given in full), the activity remaining is 96.2% (inactive).
As for `CO/N=C(/C(=O)NC1C(=O)N2C(C(=O)OC(C)OC(C)=O)=C(COC(N)=O)CSC12)c1ccco1` (stereo not given), the figure is 114% (inactive).
As for `CN1CCC[C@H]1c1cccnc1`, the activity remaining is 117% (inactive).
Next, `COc1ccc(-c2oc3c(CC=C(C)C)c(O[C@@H]4O[C@H](CO)[C@@H](O)[C@H](O)[C@H]4O)cc(O)c3c(=O)c2O[C@@H]2O[C@@H](C)[C@H](O)[C@@H](O)[C@H]2O)cc1`: 121% (inactive); `COc1ccc(-c2oc3cc(O[C@H]4O[C@H](CO)[C@@H](O)[C@H](O)[C@H]4O)c(OC)c(O)c3c(=O)c2OC)cc1O`: 77.6% (inactive); `CC1(C)O[C@@H]2[C@@H](CO[C@@]3(COS(N)(=O)=O)OC(C)(C)O[C@@H]23)O1`: 115% (inactive).
As for `O=c1cc(-c2cccc(O)c2)oc2ccc(O)cc12`, the figure is 101% (inactive); as for `CC(=O)OCC(=O)[C@@]1(O)CCC2C3CCC4=CC(=O)CC[C@]4(C)C3[C@@H](O)C[C@@]21C` (stereo not given in full), 85.9% (inactive).
As to `CN[C@@H]1C(O)[C@@H](O[C@@H]2[C@@H](O)[C@H](O[C@H]3OC(CN)=CC[C@H]3N)[C@@H](N)C[C@H]2N)OC[C@]1(C)O` (stereo not given in full), the activity remaining is 96.1% (inactive).
For `CC(C)[C@@H]1CC[C@@H](C)C[C@H]1O`, the activity remaining is 95.9% (inactive).
Take `C=CCSSSCC=C`: the activity remaining is 91.6% (inactive).
Next, `COC1C=CC23c4cc5c(cc4CN(C[C@H]2O)[C@@H]3C1)OCO5` (stereo not given in full): 110% (inactive); `O=C1NS(=O)(=O)c2ccccc21`: 102% (inactive); `COc1cc(/C=C/C(=O)O)cc(OC)c1OC`: 111% (inactive).
As for `COc1cc(-c2coc3cc(OC)c(OC)c(OC)c3c2=O)cc(OC)c1OC`, the figure is 121% (inactive); as for `CC(C)NCC(O)COc1cccc2ccccc12` (stereo not given), 105% (inactive); as for `CC(C)(C)CC(C)(C)c1ccc(O)c(Cc2ccc(Cl)cc2Cl)c1`, 110% (inactive).
Next, `COC1=CC(=O)C=C(OC)C1=O`: 99.1% (inactive).
On to `CCCc1cc(=O)[nH]c(=S)[nH]1`, for which the activity remaining was 120% (inactive).
Consider `CCCCC(CC)CN=C(N)NC(N)=NCCCCCCN=C(N)NC(N)=NCC(CC)CCCC` (stereo not given), for which the activity remaining was 98.4% (inactive).
As to `CCCCC1C(=O)N(c2ccccc2)N(c2ccc(O)cc2)C1=O` (stereo not given), the activity remaining was 114% (inactive).
As for `CC(=O)N[C@@H](CC(=O)O)C(=O)O`, the figure is 110% (inactive).
As for `COc1ccc(-c2cc(=O)c3ccccc3o2)cc1OC`, the figure is 109% (inactive); as for `CCCCCCOc1ccccc1C(N)=O`, 96.8% (inactive).
For the compound `CC1CC[C@@]2(OC1)O[C@H]1CC3C4CC[C@@H]5C[C@@H](O)CC[C@]5(C)C4CC[C@]3(C)[C@H]1[C@@H]2C` (stereo not given in full), the activity remaining was 111% (inactive).
As for `Cc1onc(-c2ccccc2)c1-c1ccc(S(N)(=O)=O)cc1`, the activity remaining is 103% (inactive).
As for `Nc1ccc(S(=O)(=O)c2ccc(N)cc2)cc1`, the figure is 109% (inactive); as for `CNc1ccccc1C(=O)N1CCc2c([nH]c3ccccc23)C1=O`, 106% (inactive); as for `Cc1c(C)c2c(c(C)c1O)CCC(C)(CCCC(C)CCCC(C)CCCC(C)C)O2` (stereo not given), 105% (inactive).
Next, `Cc1cc(O)c(C=O)c(O)c1C(=O)O`: 124% (inactive).
For `O=c1ccn([C@@H]2O[C@H](COP(=O)(O)OP(=O)(O)OP(=O)(O)O)[C@@H](O)[C@H]2O)c(=O)[nH]1`, the activity remaining is 98% (inactive).
As for `Cc1c(N(C)C)c(=O)n(-c2ccccc2)n1C`, the figure is 123% (inactive).
Next, `C/C1=C\CCC(=O)C2CC(C)(C)C2CC1` (stereo not given): 105% (inactive); `CC(=O)O[C@@H]1CC2C(C)(C)C(=O)CC[C@]2(C)C2CC[C@@]3(C)[C@H](c4ccoc4)OC(=O)C4OC43[C@@]21C` (stereo not given in full): 110% (inactive); `CC(=O)OCC[N+](C)(C)C`: 118% (inactive).
